Values without a mark were called inactive. Activity calls are given as the source filed them.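 Rule for the calls: active = compounds that lower viability of the colon cancer cells in the luminescence readout, with no numeric limit stated; inactive = the rest.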

The nature of the experiment: CellTiter-Glo luminescent readout of SW480 viability loss, NPC library primary (AID 1117343). Conditions: CellTiter-Glo luminescence; at 20 µM (top of the series).
`C[C@H](N)[C@H](O)c1cccc(O)c1`: the viability decrease (inhibition) was 37.4%.

As for `CN(Cc1cc(Br)cc(Br)c1N)C1CCCCC1`, the viability decrease (inhibition) is 125% (active).

Turning to `CC(=O)Nc1ccccc1`, the viability decrease (inhibition) is 25.2%.

With `CC(=O)Nc1ccc(S(=O)(=O)Nc2ccc([N+](=O)[O-])cc2)cc1`, the viability decrease (inhibition) was 11.5%.

Turning to `CCCOc1ccc2nc(NC(=O)OC)[nH]c2c1`, the viability decrease (inhibition) is 14.3%.

`CN(C)CCOC(=O)C(c1ccccc1)C1(O)CCCC1` (stereo not drawn): the viability decrease (inhibition) is 20.7%.

`Cc1cc(O)cc(C)c1Cl`: the viability decrease (inhibition) was 28.5%.

As for `CCCCCCc1ccc(O)cc1O`, the viability decrease (inhibition) was 84.1% (active).

Regarding `Nc1ncnc2nc[nH]c12`, the viability decrease (inhibition) is -59.6%.

Take `CC(N)C(=O)OC(C)(C)Cc1ccc(Cl)cc1` (stereo not drawn): the viability decrease (inhibition) is 13.1%.

Turning to `COc1c2occc2c(OC)c2c(=O)cc(C)oc12`, the viability decrease (inhibition) is 21.5%.

Take `CC1=C(C(=O)O)N2C(=O)[C@@H](NC(=O)[C@H](N)c3ccc(O)cc3)[C@H]2SC1`: the viability decrease (inhibition) is 7.8%.

With `COc1ccc(NS(=O)(=O)c2ccc(N)cc2)nn1`, the viability decrease (inhibition) is 2.4%.

For `NC[C@H]1O[C@H](O[C@H]2[C@H](O)[C@@H](O[C@H]3O[C@H](CO)[C@@H](O)[C@H](N)[C@H]3O)[C@H](N)C[C@@H]2N)[C@H](N)[C@@H](O)[C@@H]1O`, the viability decrease (inhibition) is 6.5%.

As for `CCCCc1nc(Cl)c(CO)n1Cc1ccc(-c2ccccc2-c2nn[nH]n2)cc1`, the viability decrease (inhibition) is 28.5%.

On to `CC(=O)Oc1cccc(O)c1`, for which the viability decrease (inhibition) is 29.4%.

Regarding `COc1ccc(C(=O)c2ccccc2)c(O)c1`, the viability decrease (inhibition) is 3.3%.

`O=C(N[C@H](CO)[C@H](O)c1ccc([N+](=O)[O-])cc1)C(Cl)Cl`: the viability decrease (inhibition) was -0.7%.

Turning to `CCN(CC)CCOC(=O)C(c1ccccc1)C1CCCCC1` (stereo not drawn), the viability decrease (inhibition) was 36.2%.

With `Nc1c2ccccc2nc2ccccc12`, the viability decrease (inhibition) was 107% (active).

`Oc1c(Br)cc(Br)c2cccnc12`: the viability decrease (inhibition) is 153% (active).

Turning to `C[N+]12CCC(CC1)C(OC(=O)C(O)(c1ccccc1)c1ccccc1)C2` (stereo not drawn), the viability decrease (inhibition) was 22.9%.

On to `CC(=O)Nc1c(I)cc(I)c(C(=O)O)c1I`, for which the viability decrease (inhibition) is -4.3%.

In the case of `Cc1c(NC(C)C)c(=O)n(-c2ccccc2)n1C`, the viability decrease (inhibition) is -10%.

Take `COc1ccc2cc3[n+](cc2c1OC)CCc1cc2c(cc1-3)OCO2`: the viability decrease (inhibition) was 33.2%.

`NC(N)=N/N=C/c1c(Cl)cccc1Cl`: the viability decrease (inhibition) was 99.6% (active).

For the molecule `CCN(CC)C(=O)c1cccc(C)c1`, the viability decrease (inhibition) was -14.3%.

For the molecule `CC(=O)OCC(COC(C)=O)OC(C)=O`, the viability decrease (inhibition) is -5.5%.

For the molecule `CC1(C)OC(=O)NC1=O`, the viability decrease (inhibition) is 11.1% (active).

On to `COc1cnc(NS(=O)(=O)c2ccc(N)cc2)nc1`, for which the viability decrease (inhibition) is 23.4%.

Turning to `CCCCC(CC)CN1CN(CC(CC)CCCC)CC(C)(N)C1` (stereo not drawn), the viability decrease (inhibition) is 145% (active).

With `Cc1[nH]c(C)c(Cl)c(=O)c1Cl`, the viability decrease (inhibition) was 29%.

For `Cc1nnc(NS(=O)(=O)c2ccc(N)cc2)s1`, the viability decrease (inhibition) is 86.3% (active).

For `Nc1ccc(C(=O)O)cc1`, the viability decrease (inhibition) was 13.3%.

Take `Nc1nccs1`: the viability decrease (inhibition) is 66.3% (active).

In the case of `COc1ccc(-c2cc(C(F)F)nn2-c2ccc(S(N)(=O)=O)cc2)cc1F`, the viability decrease (inhibition) is 6.3%.

For the molecule `NC(=O)c1ccc([N+](=O)[O-])cc1Cl`, the viability decrease (inhibition) is 32.9%.

`CCC(=O)O[C@H]1[C@H](O[C@@H]2[C@@H](C)[C@H](O[C@H]3C[C@@](C)(OC)[C@@H](O)[C@H](C)O3)[C@@H](C)C(=O)O[C@H](CC)[C@@](C)(O)[C@H](O)[C@@H](C)C(=O)[C@H](C)C[C@@]2(C)O)O[C@H](C)C[C@@H]1N(C)C`: the viability decrease (inhibition) was 13.9%.

These data come from PubChem BioAssay.
